Inconclusive results are not listed. The source made the active and inactive calls. Unless noted, calls follow the shape of the dose curve; as a rule, active = well fitted curve in the direction sought with a large enough effect in the repeat runs; inconclusive = weak or mixed curves; inactive = no such curve, though single readings can be large; an effect the other way counts as inactive or inconclusive.
How the values were obtained:
[1] = qHTS assay to identify small molecule agonists of the estrogen receptor alpha (ER-alpha) signaling pathway in the presence of an antagonist - cell viability counter screen (AID 1259386);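 also: series mostly up to about 92 µM; cells exposed to compounds for 22 h at 37 °C before the viability read; nearly all actives have a fitted effect of over 30% in size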
In short: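 Cell viability in VM7Luc4E2 cells (endogenous full-length ER-alpha) measured by CellTiter-Fluor fluorescence in the same wells as the luciferase screen. Cells pre-cultured 5 days in charcoal-stripped serum, then treated 22 h with compounds at 15 concentrations plus 10.0nM ICI-182,780.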

[2] = biological target: Progesterone receptor (Homo sapiens) (UniProt P06401); experiment: qHTS assay to identify small molecule agonists of the progesterone receptor (PR) signaling pathway (AID 1346784; calls by dose curve; also: nearly all actives have a fitted effect of over 30% in size)
Sequence of Progesterone receptor (Homo sapiens) (P06401 whole entry, looked up): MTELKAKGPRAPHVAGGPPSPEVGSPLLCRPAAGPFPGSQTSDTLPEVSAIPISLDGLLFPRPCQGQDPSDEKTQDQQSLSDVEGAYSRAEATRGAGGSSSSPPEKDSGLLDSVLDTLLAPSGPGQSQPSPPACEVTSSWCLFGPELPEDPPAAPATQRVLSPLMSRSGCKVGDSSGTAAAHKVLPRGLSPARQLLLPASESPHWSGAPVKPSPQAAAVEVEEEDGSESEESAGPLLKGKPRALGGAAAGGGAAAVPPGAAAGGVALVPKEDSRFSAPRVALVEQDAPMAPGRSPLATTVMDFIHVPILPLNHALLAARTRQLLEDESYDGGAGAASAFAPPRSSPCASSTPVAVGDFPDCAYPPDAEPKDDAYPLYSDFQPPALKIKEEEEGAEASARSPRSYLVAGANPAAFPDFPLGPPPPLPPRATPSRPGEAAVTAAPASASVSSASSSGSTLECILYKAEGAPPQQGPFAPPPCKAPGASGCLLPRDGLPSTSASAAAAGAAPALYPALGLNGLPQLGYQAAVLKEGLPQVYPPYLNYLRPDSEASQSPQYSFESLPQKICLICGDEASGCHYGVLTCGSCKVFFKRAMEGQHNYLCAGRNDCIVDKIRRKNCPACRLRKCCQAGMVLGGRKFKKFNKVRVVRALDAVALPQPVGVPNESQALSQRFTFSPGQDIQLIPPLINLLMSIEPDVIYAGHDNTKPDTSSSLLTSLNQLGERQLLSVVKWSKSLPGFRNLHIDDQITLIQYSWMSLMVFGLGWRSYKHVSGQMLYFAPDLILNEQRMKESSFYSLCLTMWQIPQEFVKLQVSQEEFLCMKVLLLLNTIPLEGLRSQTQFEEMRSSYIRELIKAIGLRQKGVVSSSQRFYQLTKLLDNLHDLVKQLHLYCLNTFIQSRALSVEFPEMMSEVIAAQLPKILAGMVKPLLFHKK
In short: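 Cells (PR-UAS-bla HEK 293T, GripTite) were plated in assay medium containing 2% charcoal-stripped FBS and incubated 6 hr. Test compounds in DMSO were added for 16 hr at 37C. FRET substrate was then loaded for 2 hr at room temperature before fluorescence reading.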

[3] = biological target: Progesterone receptor (Homo sapiens) (UniProt P06401); experiment: qHTS assay to identify small molecule antagonists of the progesterone receptor (PR) signaling pathway (AID 1346795; active = well fitted inhibition curve with a large enough effect in the signal ratio in the repeat runs, not every such curve was filed as active; the % refers to the signal ratio)
In short: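 Antagonist mode: compounds tested against 1 nM (final) promegestone stimulation in HEK293T cells expressing PR-UAS-bla reporter, 16 hr at 37C, 5% CO2; beta-lactamase activity detected via B/G FRET substrate after 2 hr at room temperature.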

[4] = qHTS assay to identify small molecule antagonists of the progesterone receptor (PR) signaling pathway - cell viability counter screen (AID 1346798); also: nearly all actives have a fitted effect of over 50% in size; also: potency is read from the fitted curve at half-maximal effect; as to activity change, negative = cytotoxicity: series mostly up to about 92 µM
In short: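 Counter screen for cytotoxicity: viability of PR-UAS-bla HEK293T cells was measured with CellTiter-Glo luminescence following 16 hr compound exposure in the presence of R5020.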

[5] = qHTS assay to identify small molecule agonists of the progesterone receptor (PR) signaling pathway - cell viability counter screen (AID 1346799; calls by dose curve; also: nearly all actives have a fitted effect of over 45% in size)
In short: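 Cells (PR-UAS-bla HEK293T) are plated at 3,000/well in 2% charcoal-stripped FBS medium, rested 6 hr, dosed and incubated 16 hr at 37C. CellTiter-Glo is then added and luminescence measured after 30 min at room temperature.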

[6] = qHTS assay to identify small molecule antagonists of the TGF-beta/Smad signaling pathway - cell viability counter screen (AID 1346824); also: nearly all actives have a fitted effect of over 50% in size
In short: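 SBE-bla HEK 293T cells were plated overnight at 37 C, then given compounds in DMSO plus TGF-beta1 (added as 0.25 ng/mL solution) for 5 hr. After the bla read, CellTiter-Glo was added to the same wells and luminescence read after 30 min at room temperature.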

[7] = qHTS assay to identify small molecule agonists of the TGF-beta/Smad signaling pathway - cell viability counter screen (AID 1346829); also: top concentration of the series differs between compounds; nearly all actives have a fitted effect of over 45% in size
In short: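 Compound-treated SBE-bla HEK 293T cells (5 hr, 37 C) were assessed for viability with CellTiter-Glo in parallel with the reporter read.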

[8] = qHTS assay to identify small molecule agonists of the TGF-beta/Smad signaling pathway (AID 1346859; active = well fitted activation curve with a large enough effect in the signal ratio in the repeat runs, not every such curve was filed as active; the % refers to the signal ratio; also: series mostly up to about 77 µM)
In short: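 Reporter line: HEK 293T with stably integrated SBE-controlled beta-lactamase. Compound exposure lasts 5 hr at 37 C and 5% CO2; substrate loading follows for 2 hr at room temperature, with emission read at 460 and 530 nm.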

[9] = biological target: Thyrotropin-releasing hormone receptor (Homo sapiens) (UniProt P34981); experiment: qHTS assay to identify small molecule antagonists of the thyrotropin-releasing hormone receptor (TRHR) signaling pathway (AID 1346877; active = well fitted inhibition curve with a large enough effect in the repeat runs, not every such curve was filed as active; also: series mostly up to about 51 µM)
Sequence of Thyrotropin-releasing hormone receptor (Homo sapiens) (P34981 whole entry, looked up): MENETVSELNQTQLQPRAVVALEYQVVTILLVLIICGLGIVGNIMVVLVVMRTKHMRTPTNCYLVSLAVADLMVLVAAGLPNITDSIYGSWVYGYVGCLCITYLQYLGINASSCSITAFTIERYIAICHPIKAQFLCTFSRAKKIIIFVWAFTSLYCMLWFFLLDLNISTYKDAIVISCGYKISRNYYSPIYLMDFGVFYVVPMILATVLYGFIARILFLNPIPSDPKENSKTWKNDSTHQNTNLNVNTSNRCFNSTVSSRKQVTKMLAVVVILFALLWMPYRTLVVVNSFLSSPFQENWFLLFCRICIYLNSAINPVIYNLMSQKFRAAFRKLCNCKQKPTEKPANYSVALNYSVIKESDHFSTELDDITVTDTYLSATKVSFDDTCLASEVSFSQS
In short: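 TRHR-expressing HEK293 cells loaded with calcium dye for 2 h at 37 C; compounds pre-incubated 5 min at room temperature before TRH challenge at 1 nM final. Intracellular calcium fluorescence read kinetically for 3 min; 15 concentrations in triplicate.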

[10] = biological target: Thyrotropin-releasing hormone receptor (Homo sapiens) (UniProt P34981); experiment: qHTS assay to identify small molecule agonists of the thyrotropin-releasing hormone receptor (TRHR) signaling pathway (AID 1346891; calls by dose curve; also: series mostly up to about 58 µM)
In short: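 Cells: TRHR-Hek293, seeded and incubated 18 h. Dye loading: 2 h at 37 °C. Compound added from DMSO stock by pin tool. Read-out: kinetic calcium fluorescence over 3 min.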

[11] = Human pregnane X receptor (PXR) small molecule agonists, qHTS cell viability counter screen (AID 1346977); also: nearly all actives have a fitted effect of over 50% in size
In short: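 Cytotoxicity counter screen run in the same wells as the PXR luciferase assay, using PXR-Luc HepG2 cells in charcoal-stripped serum medium. Viability: CellTiter-Fluor fluorescence after 24hr compound treatment.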

[12] = Caspase-3/7 induction in CHO-K1 cells by small molecules, qHTS cell viability counter screen (AID 1346979); also: nearly all actives have a fitted effect of over 35% in size; also: potency is read from the fitted curve at half-maximal effect
In short: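 Cytotoxicity counter screen run in parallel with the caspase-3/7 assay: CHO-K1 cells, 16hr compound treatment at 37C, then CellTiter-Fluor for 1hr before fluorescence reading.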

[13] = Caspase-3/7 induction in CHO-K1 cells by small molecules, qHTS assay (AID 1346980); also: nearly all actives have a fitted effect of over 15% in size
In short: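 Wild-type cells were seeded at 1,500 per well and settled 5 hr at 37 C, 5% CO2, then exposed to DMSO-dissolved compounds for 17 hr. Caspase-Glo 3/7 reagent was added, and luminescence was read after 30min at room temperature.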

[14] = Caspase-3/7 induction in HepG2 cells by small molecules, qHTS cell viability counter screen (AID 1346981); also: nearly all actives have a fitted effect of over 30% in size; also: potency is read from the fitted curve at half-maximal effect; as to activity change, negative = cytotoxicity: series mostly up to about 92 µM
In short: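 Wild-type HepG2 cells, 2,000/well, settled 5 hr at 37 C, 5% CO2 before compound addition. Viability read by CellTiter-Fluor fluorescence, reagent added after 16 hr compound exposure, then 1 hr at 37C, in the same wells as the caspase read.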

[15] = biological target: Nuclear receptor subfamily 1 group I member 2 (Homo sapiens) (UniProt O75469); experiment: Human pregnane X receptor (PXR) small molecule agonists, qHTS assay (AID 1346982); also: nearly all actives have a fitted effect of over 35% in size; also: potency is read from the fitted curve at half-maximal effect
Sequence of Nuclear receptor subfamily 1 group I member 2 (Homo sapiens) (O75469 whole entry, looked up): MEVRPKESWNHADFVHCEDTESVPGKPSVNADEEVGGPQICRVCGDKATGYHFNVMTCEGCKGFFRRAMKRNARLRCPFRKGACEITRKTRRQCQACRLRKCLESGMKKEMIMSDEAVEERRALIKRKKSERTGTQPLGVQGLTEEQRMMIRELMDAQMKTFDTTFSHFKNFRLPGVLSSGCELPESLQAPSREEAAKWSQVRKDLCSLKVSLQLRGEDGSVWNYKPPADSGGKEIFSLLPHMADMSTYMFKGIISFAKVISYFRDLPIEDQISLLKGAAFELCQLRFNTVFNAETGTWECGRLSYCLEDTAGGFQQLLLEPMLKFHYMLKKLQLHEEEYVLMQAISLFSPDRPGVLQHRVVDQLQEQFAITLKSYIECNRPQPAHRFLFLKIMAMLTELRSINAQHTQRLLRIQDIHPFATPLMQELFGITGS
In short: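 PXR-Luc HepG2 reporter cells (CYP3A4-driven luciferase) in 5% charcoal-stripped FBS medium, plated 5 h before compound addition, then treated 24 h at 37C. Luciferase read by ONE-Glo luminescence after 30 min at room temperature.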

[16] = biological target: Thyrotropin receptor (Homo sapiens) (UniProt P16473); experiment: qHTS assay to identify small molecule antagonists of the thyroid stimulating hormone receptor (TSHR) signaling pathway (AID 1259385; calls by dose curve; also: nearly all actives have a fitted effect of over 20% in size)
Sequence of Thyrotropin receptor (Homo sapiens) (P16473 whole entry, looked up): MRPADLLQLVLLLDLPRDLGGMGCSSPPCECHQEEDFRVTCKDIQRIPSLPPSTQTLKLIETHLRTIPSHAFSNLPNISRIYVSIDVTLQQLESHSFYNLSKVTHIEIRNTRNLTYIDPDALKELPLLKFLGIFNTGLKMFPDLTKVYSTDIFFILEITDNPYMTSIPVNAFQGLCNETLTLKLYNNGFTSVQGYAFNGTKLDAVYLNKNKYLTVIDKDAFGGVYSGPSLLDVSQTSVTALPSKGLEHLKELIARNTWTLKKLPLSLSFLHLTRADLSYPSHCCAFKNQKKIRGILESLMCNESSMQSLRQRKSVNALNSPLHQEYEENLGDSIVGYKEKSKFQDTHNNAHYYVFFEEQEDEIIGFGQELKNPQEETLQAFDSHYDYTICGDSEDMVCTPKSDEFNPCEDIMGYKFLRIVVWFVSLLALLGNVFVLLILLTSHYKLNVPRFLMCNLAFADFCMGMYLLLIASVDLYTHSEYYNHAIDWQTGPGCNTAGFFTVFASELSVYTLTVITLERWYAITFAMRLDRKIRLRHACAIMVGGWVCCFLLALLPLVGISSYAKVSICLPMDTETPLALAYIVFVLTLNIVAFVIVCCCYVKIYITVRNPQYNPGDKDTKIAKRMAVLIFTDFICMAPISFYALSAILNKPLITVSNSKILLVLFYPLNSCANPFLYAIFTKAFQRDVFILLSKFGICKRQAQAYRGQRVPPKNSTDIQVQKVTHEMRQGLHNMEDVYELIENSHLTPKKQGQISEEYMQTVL
In short: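 TSHR-HEK293 cells were plated and held 18 h at 37C/5% CO2, then given compound plus Ro20-1724 and stimulated with TSH at 1.5 ng/mL final. After 30 min at room temperature, cAMP was detected with cAMP-d2/anti-cAMP-cryptate (1 h) by fluorescence.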

[17] = Caspase-3/7 induction in HepG2 cells by small molecules, qHTS assay (AID 1346978); also: nearly all actives have a fitted effect of over 15% in size
In short: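 Wild-type HepG2 cells (2,000/well) were settled 5 h at 37 C, 5% CO2, then exposed to compounds in DMSO for 17 h. Caspase-3/7 activity was read by luminescence 30 min after adding Caspase-Glo 3/7 reagent at room temperature.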

[18] = biological target: Nuclear receptor subfamily 1 group I member 2 (Rattus norvegicus) (UniProt Q9R1A7); experiment: Rat pregnane X receptor (rPXR) activation by small molecules, qHTS assay (AID 1346983); details: rPXR luciferase reporter cells, One-Glo luminescence, 24 h; max activation: active compounds read high; also: nearly all actives have a fitted effect of over 20% in size
Sequence of Nuclear receptor subfamily 1 group I member 2 (Rattus norvegicus) (Q9R1A7 whole entry, looked up): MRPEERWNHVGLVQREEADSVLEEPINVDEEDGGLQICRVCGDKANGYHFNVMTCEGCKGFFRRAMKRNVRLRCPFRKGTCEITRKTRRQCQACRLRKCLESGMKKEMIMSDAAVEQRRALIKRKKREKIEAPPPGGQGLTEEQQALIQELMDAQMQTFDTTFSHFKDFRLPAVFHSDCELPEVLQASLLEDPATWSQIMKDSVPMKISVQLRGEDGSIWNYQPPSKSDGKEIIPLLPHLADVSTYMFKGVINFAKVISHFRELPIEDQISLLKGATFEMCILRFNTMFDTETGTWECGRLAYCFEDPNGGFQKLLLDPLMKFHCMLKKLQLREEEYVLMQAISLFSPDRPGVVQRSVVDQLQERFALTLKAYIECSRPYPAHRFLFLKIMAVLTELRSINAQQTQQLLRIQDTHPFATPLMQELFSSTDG
In short: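 Cell-based rPXR luciferase reporter assay, 2,000 cells per well, rested 5hr at 37 C before compound addition in DMSO, then 24 hr at 37 C. One-Glo reagent was added and luminescence read after 30 min at room temperature.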

[19] = biological target: Nuclear receptor subfamily 1 group I member 2 (Homo sapiens) (UniProt O75469); experiment: Human pregnane X receptor (PXR) activation by small molecules, qHTS assay (AID 1346985); also: nearly all actives have a fitted effect of over 40% in size
In short: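 DPX-2 cells (HepG2 co-transfected with a PXR response element and a CYP3A4-promoter luciferase construct) were seeded at 2,000 per well, rested 5 hr at 37C, then exposed to DMSO-dissolved compounds for 24 hr. Activation was read as luciferase luminescence.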
% is scaled to controls: 0 for no effect and ±100 for the full control effect.

CCCCCCCCC(=O)OCC(C)OC(=O)CCCCCCCC (centres undefined)
inactive: Potency [1] | Potency [2] | Potency [3] | Potency [4] | Potency [5] | outcome [6] | outcome [7] | outcome [8] | outcome [9] | outcome [10] | Potency [11] | Potency [12] | Potency [13] | Potency [14] | Potency [15]

CC(C)CCCCCOC(=O)CS
inactive: Potency [16] | Potency [1] | Potency [4] | Potency [5] | outcome [6] | outcome [7] | outcome [8] | outcome [9] | outcome [10] | Potency [11] | Potency [17] | Potency [12] | Potency [13] | Potency [14]

O=C(NC1CCN(CCc2c[nH]c3ccccc23)CC1)c1ccccc1
inactive: Potency [16] | Potency [2] | Potency [3] | Potency [5] | outcome [6] | outcome [7] | outcome [8] | outcome [10] | Potency [12] | Potency [13] | Potency [14] | Potency [15] | max activation [18] -9.19% | Potency [19]

O=C1c2ccccc2C(=O)C1c1ccc2ccccc2n1
active: Potency [12] 9.59 µM | Potency [14] 6.05 µM | Potency [15] 1.91 µM
inactive: Potency [16] | Potency [3] | Potency [5] | outcome [6] | outcome [8] | outcome [9] | outcome [10] | Potency [17] | Potency [13]

c1ccc(CCNc2nc(-c3ccccc3)cs2)cc1
active: Potency [15] 3.76 µM
inactive: Potency [16] | Potency [1] | Potency [5] | outcome [7] | outcome [8] | outcome [9] | outcome [10] | Potency [11] | Potency [17] | Potency [12] | Potency [13] | Potency [14]

CC(=O)c1ccc(Cl)c(Cl)c1Cl
inactive: Potency [16] | Potency [1] | Potency [4] | Potency [5] | outcome [7] | outcome [8] | outcome [10] | Potency [11] | Potency [17] | Potency [12] | Potency [13] | Potency [14] | Potency [15]

COC=O
inactive: activity change, negative = cytotoxicity [1] -3.92% [at 8.39 µM] | activation [2] 0.0776% [at 8.39 µM] | activity change, negative = inhibition [3] -3.19% [at 8.39 µM] | activity change, negative = cytotoxicity [4] 0.308% [at 8.39 µM] | activity change, negative = cytotoxicity [5] 7.63% [at 8.39 µM] | viability change, negative = cytotoxic [6] 2.71% [at 6.97 µM] | activity change, negative = cytotoxicity [7] 8.3% [at 6.97 µM] | activation [8] -0.257% [at 6.97 µM] | activity, negative = inhibition [9] 1.15% [at 4.65 µM] | activation [10] -1.05% [at 5.23 µM] | activity change, negative = cytotoxicity [11] 3.92% [at 8.39 µM] | caspase activation [17] -1.76% [at 8.39 µM] | activity change, negative = cytotoxicity [12] 2.52% [at 8.39 µM] | caspase-3/7 activation [13] -0.739% [at 8.39 µM] | activity change, negative = cytotoxicity [14] 7.73% [at 8.39 µM] | activation [15] -0.203% [at 8.39 µM]

CC1=C(C)C(=O)C(CCCCC#CCCCC#CCO)=C(C)C1=O
inactive: Potency [16] | Potency [2] | outcome [6] | outcome [7] | outcome [8] | outcome [9] | outcome [10] | Potency [17] | Potency [13] | Potency [14]
active: Potency [12] 29.8 µM | Potency [15] 26.6 µM

CC(C)=CCCC(C)C=O (centres undefined)
inactive: Potency [1] | Potency [2] | Potency [3] | Potency [4] | Potency [5] | outcome [6] | outcome [7] | outcome [8] | outcome [9] | outcome [10] | Potency [11] | Potency [17] | Potency [12] | Potency [14] | Potency [15]

CCc1cnc(C(=O)O)c(C(=O)O)c1
inactive: Potency [1] | Potency [2] | Potency [3] | Potency [4] | Potency [5] | outcome [6] | outcome [7] | outcome [8] | outcome [9] | outcome [10] | Potency [12] | Potency [13] | Potency [14] | Potency [15]

COC(=O)C(C)(C)C
inactive: Potency [16] | Potency [1] | Potency [3] | outcome [6] | outcome [7] | outcome [9] | outcome [10] | Potency [11] | Potency [17] | Potency [12] | Potency [13] | Potency [14] | Potency [15]

NCCOCCOCCN
inactive: Potency [16] | Potency [1] | outcome [6] | outcome [8] | outcome [9] | outcome [10] | Potency [11] | Potency [17] | Potency [12] | Potency [13] | Potency [14] | Potency [15]
active: Potency [4] 15.4 µM

CCOC(=O)CC(O)(CC(=O)OCC)C(=O)OCC
inactive: Potency [16] | Potency [1] | Potency [4] | Potency [5] | outcome [7] | outcome [8] | Potency [11] | Potency [17] | Potency [12] | Potency [13] | Potency [14] | Potency [15]

CCN(CC)CC(=O)OCC(=O)[C@@]1(O)CC[C@H]2[C@@H]3CCC4=CC(=O)CC[C@]4(C)[C@H]3[C@@H](O)C[C@@]21C
inactive: Potency [16] | Potency [1] | Potency [5] | outcome [6] | outcome [7] | outcome [8] | outcome [9] | outcome [10] | Potency [11] | Potency [17] | Potency [12] | Potency [13] | Potency [14]
